Data on 25 molecules can be found in PubChem BioAssay (NCATS).

Test [1] in a line: Viability qHTS for spleen associated tyrosine kinase inhibitor (SYKi) drug resistant MV4-11 cells (AID 1963824). Further: nearly all actives have a fitted effect of over 35% in size. Further: potency means the concentration at half of the fitted maximal effect. The conditions noted are these: SYKi-resistant MV4-11 viability, CellTiter-Glo, 72 h; series mostly up to 45 µM. Put shortly:
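SYK inhibitor-resistant MV4-11 AML cells, 500 per well, added to predispensed compounds and incubated 72 hr at 37 C, 5% CO2. Viability measured by CellTiter-Glo luminescence after 10 min at room temperature.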
Background: Quantitative high-throughput screening tests each substance at several concentrations.

The nature of test [2]: Quantitative highthroughput screen to assess conditional lethalithy of P12 Ichikawa cells grown in RPMI1640 with dialyzed fetal bovine serum (RPMI+ds) (AID 1963880). Further: nearly all actives have a fitted effect of over 35% in size. Further: potency means the concentration at half of the fitted maximal effect.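 On Viability: 100% = DMSO wells and 0% = empty wells on each plate.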 The settings on record: ATP luminescence, 48 h; Potency: P12-Ichikawa viability; series mostly up to 45.8 µM. Put shortly: (§1)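 Each medium arm—HPLM with 10% dialyzed FBS, or RPMI1640 with 5 mM glucose and 10% untreated or dialyzed FBS—was screened against an 11-point, 3-fold compound titration for 48 h at 37 °C, with CellTiter-Glo luminescence as endpoint.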

Test [3] in a line: Quantitative highthroughput screen to assess conditional lethalithy of P12 Ichikawa cells grown in RPMI1640 with untreated serum (RPMI+s) (AID 1963881). Further: nearly all actives have a fitted effect of over 35% in size. Further: potency means the concentration at half of the fitted maximal effect.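 On Viability: 100% = DMSO wells and 0% = empty wells without cells.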 The settings on record: ATP luminescence, 48 h; Potency: viability; series mostly up to 45.8 µM. Summed up: as §1
A short description of test [4]: Cellular viability qHTS for adrenocortical cancer (ACC) cell line NCI-H295R (AID 1963990). Further: nearly all actives have a fitted effect of over 60% in size. Further: potency means the concentration at half of the fitted maximal effect. The settings on record: CellTiter-Glo ATP luminescence, 48 h; series mostly up to 46.1 µM. Summed up: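 Luminescent ATP read-out (CellTiter-Glo, 20 min RT) after 48 h drug exposure of NCI-H295R cells; a titration up to 46 uM final. Data normalized to doxorubicin (100% inhibition) and DMSO (0%); 4-parameter fit gives IC50, max response.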

Test [5] is described as follows: Quantitative highthroughput screen to assess conditional lethalithy of NOMO1 cells grown in Human Plasma-Like Medium with dialyzed fetal bovine serum (HPLM+ds) (AID 1963878). Further: nearly all actives have a fitted effect of over 35% in size. Further: potency means the concentration at half of the fitted maximal effect.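 On Viability: 100% = DMSO wells and 0% = empty wells on each plate.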 The conditions noted are these: NOMO1 AML cells in HPLM+ds, CellTiter-Glo viability, 48 h; series mostly up to 45.8 µM. Summed up:
as §1
On the technique in general: Cellular ATP, detected with luciferase, serves as a proxy for viable cell number.

Test [6] is described as follows: Quantitative highthroughput screen to assess conditional lethalithy of SEM cells grown in RPMI1640 with unreated serum (RPMI+s) (AID 1963883). Further: nearly all actives have a fitted effect of over 35% in size. Further: potency means the concentration at half of the fitted maximal effect.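 On Viability: 100% = DMSO wells and 0% = empty wells without cells.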 The settings on record: SEM B-ALL cells, CellTiter-Glo viability, 48 h; series mostly up to 45.8 µM. Summed up:
as §1

A short description of test [7]: Cellular viability qHTS for adrenocortical cancer (ACC) cell line SW-13 (AID 1963989). Further: nearly all actives have a fitted effect of over 65% in size. Further: potency means the concentration at half of the fitted maximal effect.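 On activity (max response): cells grown in serum-free medium with ITS supplement; on the % scale 0 is the no-effect control and ±100 the full control effect.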 The conditions noted are these: SW-13 ACC cells viability, CellTiter-Glo, 48 h; activity (max response): hits give low values. Put shortly: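 SW-13 cells in ITS-supplemented serum-free DMEM were plated overnight, then exposed for 48 h at 37C to compound titrations (up to 46 uM final). Viability was read by CellTiter-Glo luminescence; four-parameter logistic fits gave IC50 and efficacy.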

Test [8] in a line: Quantitative highthroughput screen to assess conditional lethalithy of NOMO1 cells grown in RPMI1640 with untreated serum (RPMI+s) (AID 1963876). Further: nearly all actives have a fitted effect of over 35% in size. Further: potency means the concentration at half of the fitted maximal effect.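 On Viability: 100% = DMSO wells and 0% = empty wells without cells.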 The settings on record: NOMO1 AML cells in RPMI+serum, CellTiter-Glo viability, 48 h; series mostly up to 45.8 µM. Put shortly: as §1
Test [9] can be described thus: Quantitative highthroughput screen to assess conditional lethalithy of P12 Ichikawa cells grown in Human Plasma-Like Medium with dialyzed fetal bovine serum (HPLM+ds) (AID 1963879). Further: nearly all actives have a fitted effect of over 35% in size. Further: potency means the concentration at half of the fitted maximal effect. The settings on record: ATP luminescence, 48 h; Potency: viability; series mostly up to 45.8 µM. Put shortly:
as §1

Test [10] can be described thus: Quantitative highthroughput screen to assess conditional lethalithy of SEM cells grown in Human Plasma-Like Medium with dialyzed fetal bovine serum (HPLM+ds) (AID 1963882). Further: nearly all actives have a fitted effect of over 35% in size. Further: potency means the concentration at half of the fitted maximal effect. The conditions noted are these: SEM B-ALL cells in HPLM+ds, CellTiter-Glo viability, 48 h; series mostly up to 45.8 µM. Put shortly: as §1
Test [11] is described as follows: Quantitative highthroughput screen to assess conditional lethalithy of SEM cells grown in RPMI1640 with dialyzed fetal bovine serum (RPMI+ds) (AID 1963884). The conditions noted are these: SEM B-ALL cells, RPMI+dialyzed FBS, CellTiter-Glo viability, 48 h; series mostly up to 45.8 µM. Put shortly:
as §1

A short description of test [12]: Quantitative highthroughput screen to assess conditional lethalithy of NOMO1 cells grown in RPMI1640 with dialyzed fetal bovine serum (RPMI+ds) (AID 1963877). Further: nearly all actives have a fitted effect of over 30% in size. Further: potency means the concentration at half of the fitted maximal effect.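 On Viability: 100% = DMSO control wells and 0% = empty wells.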 The settings on record: NOMO1 in RPMI+dialyzed FBS viability, ATP luminescence, 48 h; series mostly up to 45.8 µM. Put shortly: as §1

“And” between values parts separate entries of the source, which are not always exact repeats. Equal values may be shown once. Records with an inconclusive call do not appear. Values without a mark were called inactive. The source made the active and inactive calls. The call rests on the fitted dose curve; in most records, active means well fitted curve in the direction sought with a large enough effect; inconclusive means small, poorly fitted or top-dose-only effect, or another doubt; inactive means no such curve, though single readings can be large; an effect the other way counts as inactive or inconclusive.

Turning to `CCCCN1[C@@H]2CC[C@H]1CC(OC(c1ccc(F)cc1)c1ccc(F)cc1)C2` (stereo not given in full), in test [1], the Potency was 8.2 µM (active).

`Cc1cc(SCc2sc(-c3ccc(C(F)(F)F)c(F)c3)nc2C)ccc1OCC(=O)O`: the Potency in test [1] is 18.6 µM (active). The Potency result in test [2], in test [3] and in test [4] was “inactive” in each case.

On to `CC(=O)O[C@@H]1[C@H]2CC[C@H]3[C@@](C)(O)[C@@H]4C[C@H](O)C(C)(C)[C@@]4(O)[C@H](O)C[C@@]13C[C@@]2(C)O`, for which the Potency result in [1] is “inactive”.

`O=C(Nc1ccncc1)C(=O)c1cn(Cc2ccc(Cl)cc2)c2ccccc12`: the Potency in [1] was 0.166 µM (active); in test [5] it was 59 nM (active); in test [6], 52.6 nM (active); in [7] it was 126 nM (active); in test [4], 126 nM (active).

For `CCNC(=O)C[C@@H]1N=C(c2ccc(Cl)cc2)c2cc(OC)ccc2-n2c(C)nnc21`, the Potency is 461 nM (active) and 417 nM (active) in test [1]; 9350 nM (active) in test [8]. The activity (max response) in test [7] is -15.2%. In test [4], the Potency result is “inactive”.

As to `CCOc1ccccc1-n1c(C(C)N2CCN(C(=O)COc3ccc(Cl)cc3)CC2)nc2ccccc2c1=O` (stereo not given), the Potency in test [1] was 1.46 µM (active) and 1.32 µM (active); in test [5], 741 nM (active); in test [9] it was 741 nM (active); in test [3], 1480 nM (active); in test [10], 1050 nM (active); in test [6], 417 nM (active).

Take `O=C1NC(=O)c2c1c1c3ccccc3n3c1c1c2c2ccccc2n1C1CCC3O1`: the Potency in test [1] was 0.0164 µM (active).

As to `COc1cc2cc(c1Cl)N(C)C(=O)C[C@H](OC(=O)C(C)C)[C@]1(C)O[C@H]1[C@H](C)[C@@H]1C[C@@](O)(NC(=O)O1)[C@H](OC)C=CC=C(C)C2`, the Potency result in [8], in [9], in test [3], in test [10], in [6] and in test [11] was “inactive” in each case.

As for `O=C(O)c1ccc(=O)[nH]c1`, the Potency result in [1] and in test [4] was “inactive” throughout.

In the case of `CC=C(C)C(=O)O[C@H]1C(C)=C2[C@@H]3OC(=O)[C@@](C)(O)[C@@]3(O)[C@@H](OC(=O)CCC)C[C@](C)(OC(C)=O)[C@@H]2[C@@H]1OC(=O)CCCCCCC`, the Potency in test [12] is 66.2 nM (active); in test [5] it was 66.2 nM (active); in test [9], 118 nM (active); in [2], 132 nM (active); in [10], 59 nM (active).

As to `NCc1cccnc1`, the Potency entry in test [1] and in test [4] was “inactive” in each case.

Turning to `C[C@]12Cc3cn[nH]c3C[C@@H]1CC[C@@H]1[C@H]2CC[C@@]2(C)[C@H]1CC[C@]2(C)O`, the Potency result in [8], in test [12], in test [9], in [2] and in test [3] was “inactive” in each case.

With `COC12C(COC(N)=O)C3=C(C(=O)C(C)=C(N)C3=O)N1CC1C2N1C` (stereo not given), the Potency in [1] is 0.833 µM (active); in test [7], 25100 nM (active); in test [4], 15800 nM (active).

In the case of `C[C@]12CC[C@H]3[C@@H](CCC4=CC(=O)CC[C@@]43C)[C@H]1CC[C@H]2O`, the Potency entry in test [8], in [5], in test [9], in [3], in test [10] and in [6] was “inactive” in each case.

As for `CC(C)CC(N(C)C)C1(c2ccc(Cl)cc2)CCC1` (stereo not given), the Potency entry in test [8] and in test [5] was “inactive” throughout. The activity (max response) in test [7] was -12.4%.

For the molecule `C[C@]12COC(=O)C[C@@H]1CC[C@@H]1[C@H]2CC[C@@]2(C)[C@H]1CC[C@]2(C)O`, the Potency entry in [12], in test [5], in test [9], in [2], in [3] and in test [10] was “inactive” throughout.

Turning to `C=C[C@@H]1CN2CCC1C[C@H]2[C@H](O)c1ccnc2ccccc12` (stereo not given in full), the Potency entry in [8] and in [9] was “inactive” each time.

For the molecule `CC(=Cc1csc(C)n1)[C@@H]1C[C@H]2O[C@@H]2CCC[C@H](C)[C@@H](O)[C@@H](C)C(=O)C(C)(C)[C@@H](O)CC(=O)O1`, the Potency entry in test [8], in test [9], in test [3], in test [6] and in [11] was “inactive” in each case.

For `C#C[C@]1(O)C=C[C@@H]2[C@@H]3CCC4=CC(=O)CC[C@@H]4[C@H]3CC[C@@]21CC`, the Potency entry in test [8], in [9], in test [3], in test [10] and in [6] was “inactive” throughout.

Regarding `C[C@]12CC[C@H]3[C@@H](CCC4=CC(=O)CC[C@@]43C)[C@H]1CC[C@H]2OC(=O)CCC1CCCC1`, the Potency entry in [8], in [9], in test [3], in test [6], in [11] and in [4] was “inactive” each time. In [7], the activity (max response) was -10.5%.

Consider `COc1ccc(CC2NCCc3cc(OC)c(OC)cc32)cc1OC` (stereo not given), for which the Potency result in [8], in [5], in test [2] and in [3] was “inactive” throughout.

With `Oc1ccc2c3c1O[C@H]1c4[nH]c5c(c4C[C@@]4(O)[C@@H](C2)N(CC2CC2)CC[C@]314)C[C@@]1(O)[C@H]2Cc3ccc(O)c4c3[C@@]1(CCN2CC1CC1)[C@H]5O4`, the Potency result in test [12] was “inactive”.

In the case of `NC1=NC(=O)N2CC12` (stereo not given), the Potency in [8] is 5900 nM (active); in test [12] it was 5260 nM (active); in [5], 4180 nM (active); in test [9] it was 7430 nM (active); in test [10], 3320 nM (active). The activity (max response) in test [7] is -7.87%. Besides, the Potency result in test [4] was “inactive”.

As for `CN(C)C(=S)SSC(=S)N(C)C`, the Potency in test [1] is 4.73 µM (active); in [4], 25900 nM (active).

As to `O=c1[nH]c2ccc(Cl)cc2c(N[C@@H]2CN3CCC2CC3)c1-c1nc2ccccc2[nH]1`, the Potency in test [8] was 132 nM (active); in test [12], 148 nM (active); in [9] it was 469 nM (active); in test [3], 166 nM (active); in [10], 41.8 nM (active); in test [7], 3550 nM (active). The Potency in test [4] is 355 nM (active).
